Consider 26 compounds from PubChem BioAssay (EPA / NIEHS).

Values joined by “and” are separate entries in the source; they are usually repeats but may differ in a detail not shown here. Equal values may be shown once. Some compounds were tested as several samples or in several runs, with calls that do not always agree. Active and inactive are the calls of the source. The calls were made as follows: active = hit-call score of the fitted dose curve at least 0.9, where 1 is the maximum; inactive = score below 0.9.

Read-out in the experiment: Plasminogen activator inhibitor-1 (PAI1), SERPINE1 (gene 5054)
Description: BSK_hDFCGF_PAI1: BioMAP Diversity Plus: hDFCGF Assay for Plasminogen activator inhibitor-1 (PAI1) Biomarker Activity (AID 2283066). The note with it: primary human foreskin fibroblasts; actives raise or lower the signal. The gist of the method: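 PAI-1 levels in human dermal foreskin fibroblasts were quantified by ELISA 24 h after dosing, with gain or loss analysed against DMSO. Overt cytotoxicity was checked by sulforhodamine B total-protein staining in parallel cultures.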
Regarding `O=C(O)CCCOc1ccc(Cl)cc1Cl`, the result was inactive.
As for `O=C(O)C(F)(F)C(F)(F)C(F)(F)C(F)(F)C(F)(F)C(F)(F)C(F)(F)F`, the outcome was inactive.
Take `COc1nn(CSP(=S)(OC)OC)c(=O)s1`: the result was inactive.
As to `CC1(c2ccc(Oc3ccccc3)cc2)OC(=O)N(Nc2ccccc2)C1=O` (configuration not stated), the outcome was inactive.
Take `ClC1C(Cl)C(Cl)C(Cl)C(Cl)C1Cl` (configuration not stated): the result was inactive.
Regarding `N#CN`, the result was inactive.
As for `COC(=O)c1ccccc1S(=O)(=O)NC(=O)N(C)c1nc(C)nc(OC)n1`, the result was inactive.
Take `O=C(NC(=O)c1c(F)cccc1F)Nc1ccc(OC(F)(F)C(F)OC(F)(F)F)c(Cl)c1` (configuration not stated): the result was inactive.
The same measure, in the same setting: to `CNC(=O)/C=C(\C)OP(=O)(OC)OC` belongs “inactive”.
Consider `O=S(=O)(O)C(F)(F)C(F)(F)C(F)(F)C(F)(F)C(F)(F)C(F)(F)C(F)(F)C(F)(F)F`, for which the AC50 is 20 µM (active) and 48.5 µM (active); the result was inactive.
Take `COc1cc(OC)nc(NC(=O)NS(=O)(=O)c2cc(NC=O)ccc2C(=O)N(C)C)n1`: the outcome was inactive.
Turning to `O=C(O)COc1ccc(Cl)cc1Cl`, the outcome was inactive.
Still for that read-out and setting: in the case of `CC1(C)C(C=C(Cl)Cl)C1C(=O)OC(C#N)c1ccc(F)c(Oc2ccccc2)c1` (configuration not stated) it was “inactive”; in that of `CCN(CC)C(=O)SCc1ccc(Cl)cc1`, “inactive”.
Take `Oc1cc(Cl)ccc1Oc1ccc(Cl)cc1Cl`: the AC50 was 6.96 µM (active) and 8.43 µM (active) and 7.44 µM (active).
In the case of `Oc1ccc(Cl)cc1Cc1ccccc1`, the half-maximal activity concentration (AC50) was 24.5 µM (active) [middle of 6 runs].
As to `C[C@H]1[C@H](c2ccc(Cl)cc2)SC(=O)N1C(=O)NC1CCCCC1`, the outcome was inactive.
`CC(C)(C)C(O)/C(=C\c1ccc(Cl)cc1Cl)n1cncn1` (configuration not stated): the AC50 is 9.85 µM (active).
Still for that read-out and setting: to `CCC(C)(NC(=O)c1cc(Cl)c(C)c(Cl)c1)C(=O)CCl` (configuration not stated) belongs 8.04 µM (active).
Regarding `COC(=O)c1ccccc1CS(=O)(=O)NC(=O)Nc1nc(OC)cc(OC)n1`, the result was inactive.
With `COC(=O)c1ccccc1S(=O)(=O)NC(=O)Nc1nc(C)nc(OC)n1`, the outcome was inactive.
For the compound `CC(C)OC(=O)Nc1cccc(Cl)c1`, the result was inactive.
Consider `CCOc1nc(NC)nc(NC(=O)NS(=O)(=O)c2ccccc2C(=O)OC)n1`, for which the AC50 is 5.36 µM (active).
Consider `O=C(Nc1ccccc1)Nc1cnns1`, for which the result was inactive.
For the compound `CNC(=O)Oc1ccccc1OC(C)C`, the result was inactive.
On to `O=[N+]([O-])c1c(Cl)c(Cl)c(Cl)c(Cl)c1Cl`, for which the AC50 is 28.8 µM (active).

By AC50 is commonly meant the concentration giving half of the maximal activity seen.
